Hits are enriched below; roughly 9.8% of the tested compounds scored in any of these assays.
HTT cytoprotect = Huntington cell model cytoprotection by ATP luminescence; Potency, µM (series often up to 56.4 µM), for the others: cytoprotection (ATP increase), actives largely listed as activators; hit rate 0.14% among 230,000; PC12 HTT-Q103 induced, cytoprotection, ATP luminescence, 40 h; further: potency means the concentration at half of the fitted maximal effect; % of control where 0% means no effect; nearly all actives have a fitted effect of over 45% in size
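PC12 cells stably carrying ecdysone-inducible Htt exon 1 (Q103)–GFP were induced with 100 nM tebufenozide (final) alongside library compounds in a dose series. Cytoprotection was scored as retained ATP by ATPlite luminescence.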
KDM4E inh = blocks human JMJD2E demethylase activity; B2RXH2; JMJD2E catalytic domain, FDH-coupled NADH fluorescence (FDH is formaldehyde dehydrogenase); Potency, µM (doses to about 57.1 µM), without a hit: top-dose activity change, negative = inhibition, most hits filed as inhibitors; hit rate 1.6% among 230,000; active means well fitted inhibition curve with a large enough effect, not every such curve was filed as active; inconclusive means small, poorly fitted or top-dose-only effect, or another doubt; inactive means no such curve, though single readings can be large or run the other way;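 further: potency means the concentration at half of the fitted maximal effect; 0% = wells with enzyme and -100% = buffer wells without enzyme; nearly all actives have a fitted effect of over 50% in size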
ALDH1A1 inh = ALDH1A1 (human) enzyme inhibition | P00352 | hit rate 7.3% among 220,000 | Potency, µM (doses to about 75.3 µM), for the others: top-dose activity, negative = inhibition, hits mostly inhibitors | Purified ALDH1A1, NADH fluorescence, propionaldehyde substrate; active means well fitted inhibition curve with a large enough effect, not every such curve was filed as active; inconclusive means small, poorly fitted or top-dose-only effect, or another doubt; inactive means no such curve, though single readings can be large or run the other way;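 further: potency means the concentration at half of the fitted maximal effect; plate controls were no enzyme wells and a reference inhibitor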
Target sequence (P00352 whole entry, looked up): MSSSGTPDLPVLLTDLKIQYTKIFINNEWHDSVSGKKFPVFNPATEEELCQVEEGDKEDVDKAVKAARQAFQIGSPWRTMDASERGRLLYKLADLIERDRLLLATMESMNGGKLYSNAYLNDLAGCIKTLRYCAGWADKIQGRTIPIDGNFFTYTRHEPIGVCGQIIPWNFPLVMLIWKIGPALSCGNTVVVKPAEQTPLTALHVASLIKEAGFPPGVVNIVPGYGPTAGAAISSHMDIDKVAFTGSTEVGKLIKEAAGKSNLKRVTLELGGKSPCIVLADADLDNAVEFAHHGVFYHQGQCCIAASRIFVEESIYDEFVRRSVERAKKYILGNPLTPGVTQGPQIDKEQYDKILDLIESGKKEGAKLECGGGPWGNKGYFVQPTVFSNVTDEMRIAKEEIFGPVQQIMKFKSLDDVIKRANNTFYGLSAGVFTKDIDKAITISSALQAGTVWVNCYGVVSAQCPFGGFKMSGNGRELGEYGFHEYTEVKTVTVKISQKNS
CBFb RUNX1 block = inhibitors of human CBF-beta and RUNX1 interaction; 230,000 tested, under 10 active; Q01196+Q13951; AID 1477; Potency, µM (top dose mostly 59.8 µM), for the others: top-dose activity, negative = inhibition, hits mostly inhibitors; AlphaScreen CBFb-His/RUNX1-biotin binding, biochemical; further: % of control where 0% means no effect
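His-tagged CBF-beta and biotinylated RUNX1 (30 nM each) were premixed 20 min at room temperature, exposed to compound for 15 min, then given nickel-chelate and streptavidin AlphaScreen beads (50 ng each). After 90 min, AlphaScreen signal was read.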
HPGD block = blocks human HPGD enzyme activity | P15428 | purified HPGD, NADH fluorescence kinetic, PGE2 substrate | Potency, µM, for inactives: top-dose activity change, negative = inhibition, actives largely listed as inhibitors | hit rate 4.3% among 150,000 | AID 894; active means well fitted inhibition curve with a large enough effect, not every such curve was filed as active; inconclusive means small, poorly fitted or top-dose-only effect, or another doubt; inactive means no such curve, though single readings can be large or run the other way; further: potency means the concentration at half of the fitted maximal effect; on the % scale 0 is the no-effect control and ±100 the full control effect
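NADH formation kinetics: reaction with 30 uM PGE2 and 1 mM NAD+ (final), 20 nM enzyme, Tris-HCl pH 8 with Tween 20, after 15 min compound preincubation at room temperature. Fluorescence change, last versus first of five reads.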
HTT aggregate = inhibitors of mutant huntingtin aggregate formation in PC12 cells | hit rate 1.1% among 220,000 | PC12 HttQ103-GFP aggregates, Acumen cytometry, 40 h | AID 1688 | Potency, µM (doses to about 46.1 µM), inactives show top-dose activity change, negative = inhibition, actives largely listed as inhibitors; further: potency means the concentration at half of the fitted maximal effect; on the % scale 0 is the no-effect control and ±100 the full control effect; nearly all actives have a fitted effect of over 60% in size
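Aggregates are detected as GFP objects 1–25 µm with signal 6 STDEV over background in lysates of induced PC12 cells. These carry Huntingtin exon 1 with 103 glutamines fused to GFP under an ecdysone promoter; compounds titrated.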
An asterisk follows results filed as active; ? = inconclusive; . = no result given; [ ] = dose if it differs, or a comment. Unless noted, the call rests on the fitted dose curve; in most records, active means well fitted curve in the direction sought with a large enough effect; inconclusive means small, poorly fitted or top-dose-only effect, or another doubt; inactive means no such curve, though single readings can be large; an effect the other way counts as inactive or inconclusive.

SMILES	HTT cytoprotect	KDM4E inh	ALDH1A1 inh	CBFb RUNX1 block	HPGD block	HTT aggregate
COC(=O)[C@@H]1C[C@@H]2CC[C@@H](O)C[C@@H]2N1Cc1ccc(C)s1	-11%	-14%	2%	1%	-8%	.
Cc1ccc(S(=O)(=O)N2CCN(C(=O)c3ccc([N+](=O)[O-])cc3)C2)cc1	-29%	-1%	?	-6%	.	-18%
NC(=O)Nc1ccc(C(=O)OCC(=O)Nc2cccc(S(=O)(=O)NC3=NCCCCC3)c2)cc1	-9%[10 µM]	1%	.	9%	.	-13%[9.22 µM]
O=S(=O)(NCCOCCNS(=O)(=O)c1ccccc1)c1ccccc1	-8%	3%	25µM*	7%	-2%	10%
COc1ccc(CCNC(=O)c2ccc3nc(-c4ccco4)c(-c4ccco4)nc3c2)cc1OC	3%[10 µM]	13µM*	0.32µM*	.	?	?
Cc1ccc(N2CC(=O)N(CC(=O)O)C2=O)cc1	-19%	14%	8%	-14%	.	?
N/C(=C\C(=O)c1cc(Cl)ccc1O)C(Cl)(Cl)Cl	-49%[10 µM]	-2%	.	-10%	.	16%[9.22 µM]
CCOC(=O)N1CCC(c2cc(=O)n3[nH]c(C)c(-c4ccc(F)cc4)c3n2)CC1	-21%	?	2%	3%	?	11µM*
O=C(Nc1cccc(Cl)c1)c1ccc2c(=O)n3c(nc2c1)CCCCC3	-4%	-7%	?	5%	-20%	-17%
C=CCn1c(SCC(=O)C(C)(C)C)nnc1-c1cccs1	-38%	-2%	13µM*	-13%	14µM*	2%
CC1Cc2ccccc2N1C(=O)CSc1nccc(=O)[nH]1 (stereo unspecified)	36%[10 µM]	6%	?	4%	.	25%[9.22 µM]
CCOC(=O)c1[nH]c(CSc2nnc(-c3ccncc3)n2CCOC)c(C(=O)OCC)c1C	7%[10 µM]	-1%	5%	1%	-3%	-7%
O=C(/C=C/c1ccc2c(c1)OCO2)Nc1c(C(=O)O)[nH]c2ccccc12	-37%[10 µM]	-9%	?	6%	16µM*	14%
CCn1c(C)nc2cc(C(=O)N/N=C/c3ccc(OC)cc3)ccc21	20%[10 µM]	-1%	-12%	-13%	.	5%
CCOc1ccc(C2C(C(=O)c3ccco3)=C(O)C(=O)N2Cc2cccnc2)cc1OC (stereo unspecified)	16%	-23%	25µM*	2%	-16%	-13%
COc1ccccc1NC(=O)c1ccc(NC(=O)CSc2nnnn2C)cc1	-12%[10 µM]	-5%	0.79µM*	7%	-26%	15%
COc1ccc2oc(=O)c(-c3ccccc3C(=O)N3CCOCC3)cc2c1	-9%[10 µM]	?	?	-6%	?	6%
Cc1cccc(NCCC(=O)c2ccc([N+](=O)[O-])cc2)c1C	-49%	-1%	0.18µM*	6%	.	5%[9.22 µM]
COc1ccc2cc(Br)ccc2c1CC(=O)NC1CC(C)(C)NC(C)(C)C1	-2%	1%	?	-5%	-15%	-5%[9.22 µM]
Cc1ccc(N(CCCCN2C(=O)c3ccccc3C2=O)C(=O)c2cccc([N+](=O)[O-])c2)cc1	-36%	-2%	?	-13%	-8%	-2%
C/[N+]([O-])=C\CC(=O)c1ccc(-c2ccccc2)cc1	-37%	-4%	28µM*	-14%	.	14%
Cc1ccc(C2/C(=C(\O)c3c(C)nc4ccccn34)C(=O)C(=O)N2CCN(C)C)o1 (stereo unspecified)	22%[10 µM]	?	.	5%	.	-5%[9.22 µM]
Cc1ccc(-n2nnnc2SCC(=O)c2cc(C)n(CC3CCCO3)c2C)cc1 (stereo unspecified)	-26%	7%	0%	-1%	-2%	-6%
COCCCNC(=O)CN(c1cccc(Cl)c1)S(C)(=O)=O	7%	8%	2µM*	3%	-9%	0%
COc1ccc(NC(=O)/C(Cl)=C(/Cl)S(=O)Cc2ccccc2)cn1 (stereo unspecified)	-91%	-8%	13µM*	-2%	?	5µM*
CN1C(=O)NC(c2ccc(O)cc2)C(C(=O)c2cccs2)C1(O)C(F)(F)F (stereo unspecified)	-10%	-2%	7.9µM*	2%	-5%	-1%

Bioassay records from PubChem BioAssay.
